Molecules are shown by their SMILES. Results filed as inconclusive are left out. Activity calls are given as the source filed them. Calls follow the shape of the dose curve; as a rule, active = well fitted curve in the direction sought with a large enough effect; inconclusive = small, poorly fitted or top-dose-only effect, or another doubt; inactive = no such curve, though single readings can be large; an effect the other way counts as inactive or inconclusive.

This passage reports Potency results from PubChem BioAssay (NCATS).

The nature of experiment [1]: Quantitative High-Throughput drug screen in 47 multiple myeloma cell lines against the NCATS MIPE library collection: Delta47_JCRB cell viability assay (AID 1918925; also: nearly all actives have a fitted effect of over 45% in size). In a few lines:
(§1)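 Primary qHTS used for cherry-picking: cells at 500/well, library compounds for 48 h (37C, 5% CO2), luminescent ATP assay.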

Experiment [2] is described as follows: Quantitative High-Throughput drug screen in 47 multiple myeloma cell lines against the NCATS MIPE library collection: EJM_DSMZ cell viability assay (AID 1918926; also: nearly all actives have a fitted effect of over 30% in size). In a few lines:
as §1

A short description of experiment [3]: Quantitative High-Throughput drug screen in 47 multiple myeloma cell lines against the NCATS MIPE library collection: AMO1_DSMZ cell viability assay (AID 1918927; also: nearly all actives have a fitted effect of over 30% in size). In outline:
as §1

Experiment [4] is described as follows: Quantitative High-Throughput drug screen in 47 multiple myeloma cell lines against the NCATS MIPE library collection: ARP1_JJKsccF8 cell viability assay (AID 1918928; also: nearly all actives have a fitted effect of over 40% in size). In a few lines:
(§2)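 CellTiter-Glo luminescence after 48 h exposure gives viability, scaled between DMSO-only (100%) and media-only (0%) controls. Library compounds are pinned onto 500 myeloma cells per well, incubated at 37C with 5% CO2.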

A short description of experiment [5]: Quantitative High-Throughput drug screen in 47 multiple myeloma cell lines against the NCATS MIPE library collection: ARD_JJKsccE7 cell viability assay (AID 1918929). In a few lines:
as §1

Experiment [6] can be described thus: Quantitative High-Throughput drug screen in 47 multiple myeloma cell lines against the NCATS MIPE library collection: Karpas620_DSMZ cell viability assay (AID 1918959). Also: nearly all actives have a fitted effect of over 30% in size. In a few lines:
(§3)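 Relative luminescence from CellTiter-Glo served as the viability signal, referenced to DMSO-treated (100%) and cell-free medium (0%) controls. Treatment lasted 48 hours at 37C with 500 cells per well.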

Experiment [7] can be described thus: Quantitative High-Throughput drug screen in 47 multiple myeloma cell lines against the NCATS MIPE library collection: KMM1_JCRB cell viability assay (AID 1918960). Also: nearly all actives have a fitted effect of over 30% in size. In a few lines:
as §2

Experiment [8] can be described thus: Quantitative High-Throughput drug screen in 47 multiple myeloma cell lines against the NCATS MIPE library collection: KHM11_PLB cell viability assay (AID 1918962). Also: nearly all actives have a fitted effect of over 35% in size. In a few lines:
as §3

A short description of experiment [9]: Quantitative High-Throughput drug screen in 47 multiple myeloma cell lines against the NCATS MIPE library collection: JIM3_ECACC cell viability assay (AID 1918963; also: nearly all actives have a fitted effect of over 35% in size). In outline:
as §3

A short description of experiment [10]: Quantitative High-Throughput drug screen in 47 multiple myeloma cell lines against the NCATS MIPE library collection: JIM1_ECACC cell viability assay (AID 1918964). In outline:
as §1

Experiment [11] in a line: Quantitative High-Throughput drug screen in 47 multiple myeloma cell lines against the NCATS MIPE library collection: INA6_PLB cell viability assay (AID 1918965; also: nearly all actives have a fitted effect of over 55% in size). In a few lines: as §3
A short description of experiment [12]: Quantitative High-Throughput drug screen in 47 multiple myeloma cell lines against the NCATS MIPE library collection: JJN3_DSMZ cell viability assay (AID 1918966; also: nearly all actives have a fitted effect of over 50% in size). In a few lines: as §1
The nature of experiment [13]: Quantitative High-Throughput drug screen in 47 multiple myeloma cell lines against the NCATS MIPE library collection: H1112_PLB cell viability assay (AID 1918967; also: nearly all actives have a fitted effect of over 30% in size). In a few lines:
as §1

A short description of experiment [14]: Quantitative High-Throughput drug screen in 47 multiple myeloma cell lines against the NCATS MIPE library collection: Karpas25_ECACC cell viability assay (AID 1918968; also: nearly all actives have a fitted effect of over 35% in size). In outline: as §1
Experiment [15] can be described thus: Quantitative High-Throughput drug screen in 47 multiple myeloma cell lines against the NCATS MIPE library collection: KMS27_JCRB cell viability assay (AID 1918970). Also: nearly all actives have a fitted effect of over 30% in size. In a few lines:
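Luminescent ATP read-out (CellTiter-Glo, 5 min at room temperature) after 48 h compound exposure of 500 KMS27_JCRB cells per well; DMSO wells define full viability and media-only wells zero.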

The nature of experiment [16]: Quantitative High-Throughput drug screen in 47 multiple myeloma cell lines against the NCATS MIPE library collection: KMS12BM_JCRB cell viability assay (AID 1918971). Also: nearly all actives have a fitted effect of over 35% in size. In outline:
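qHTS of the MIPE 4.0 collection: 500 myeloma cells/well, 48 h drug exposure at 37C in 5% CO2, then CellTiter-Glo for 5 min at room temperature before luminescence reading.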

Experiment [17] can be described thus: Quantitative High-Throughput drug screen in 47 multiple myeloma cell lines against the NCATS MIPE library collection: KMS12PE_JCRB cell viability assay (AID 1918972). Also: nearly all actives have a fitted effect of over 30% in size. In a few lines: as §3
A short description of experiment [18]: Quantitative High-Throughput drug screen in 47 multiple myeloma cell lines against the NCATS MIPE library collection: KMS20_JCRB cell viability assay (AID 1918973). Also: nearly all actives have a fitted effect of over 45% in size. In outline:
as §1

Experiment [19] in a line: Quantitative High-Throughput drug screen in 47 multiple myeloma cell lines against the NCATS MIPE library collection: KMS21BM_JCRB cell viability assay (AID 1918974). The settings on record: ATP luminescence, 48 h; viability: at 45.8 µM (top of the series) unless noted. In a few lines:
as §1

Experiment [20] is described as follows: Quantitative High-Throughput drug screen in 47 multiple myeloma cell lines against the NCATS MIPE library collection: Karpas417_ECACC cell viability assay (AID 1918961). The conditions noted are these: Karpas417 myeloma viability, CellTiter-Glo ATP luminescence, 48 h; viability (% of DMSO): at 45.8 µM (top of the series). In a few lines:
as §3
Potency is read from the fitted curve at half-maximal effect.

In the case of `Nc1ncnc2c1c(-c1cnc3[nH]ccc3c1)nn2C1CCCC1`, the Potency in [1] is 0.235 µM (active); in experiment [2], 6.62 µM (active); in [3], 0.662 µM (active); in experiment [4], 0.743 µM (active); in experiment [5], 1.32 µM (active); in experiment [6], 0.662 µM (active). Further, the Potency in experiment [7] was 0.0662 µM (active); in experiment [8] it was 0.296 µM (active); in [9], 4.69 µM (active); in experiment [10] it was 0.526 µM (active); in experiment [11], 0.209 µM (active); in experiment [12], 2.35 µM (active). Further, the Potency was 6.62 µM (active) in experiment [13]; 0.209 µM (active) in experiment [14]; 0.209 µM (active) in experiment [15]; 0.743 µM (active) in experiment [16]; 0.935 µM (active) in [17]; 0.0833 µM (active) in experiment [18]. The Potency in experiment [19] was 1.05 µM (active).

Turning to `CC1(O)CC(c2nc(-c3ccc4ccc(-c5ccccc5)nc4c3)c3c(N)nccn23)C1` (stereo not drawn), the Potency in experiment [1] is 0.0833 µM (active); in experiment [2] it was 6.62 µM (active); in experiment [3], 2.96 µM (active); in experiment [4], 5.9 µM (active); in experiment [5], 0.105 µM (active); in [6], 0.59 µM (active). For the same molecule, the Potency is 1.05 µM (active) in experiment [7]; 4.18 µM (active) in [8]; 0.148 µM (active) in experiment [9]; 0.0105 µM (active) in experiment [10]; 6.62 µM (active) in experiment [11]; 6.62 µM (active) in experiment [12]. Further, the Potency was 23.5 µM (active) in [13]; 0.372 µM (active) in [14]; 16.6 µM (active) in experiment [16]; 2.35 µM (active) in experiment [17]; 1.18 µM (active) in experiment [18].

Turning to `CCC1=C[C@@H]2CN(C1)Cc1c([nH]c3ccccc13)[C@@](C(=O)OC)(c1cc3c(cc1OC)N(C)[C@@H]1[C@@](O)(C(=O)OC)[C@H](OC(C)=O)[C@]4(CC)C=CCN5CC[C@]31[C@@H]54)C2`, the Potency in experiment [1] is 0.0235 µM (active); in experiment [2], 1.05 µM (active); in experiment [3], 0.0526 µM (active); in experiment [4], 0.0053 µM (active); in experiment [5] it was 0.0074 µM (active); in experiment [7] it was 0.0083 µM (active). Moreover, the Potency is 0.0148 µM (active) in experiment [9]; 0.0019 µM (active) in [10]; 7.43 µM (active) in experiment [12]; 0.148 µM (active) in experiment [13]; 0.0187 µM (active) in experiment [14]; 0.0264 µM (active) in [16]. Moreover, the Potency in [17] was 0.0093 µM (active); in experiment [18] it was 0.0235 µM (active); in experiment [19], 0.0332 µM (active).

Consider `C=CC(=O)Nc1cccc(Oc2nc(Nc3ccc(N4CCN(C)CC4)cc3)ncc2Cl)c1`, for which the Potency is 1.87 µM (active) in [1]; 23.5 µM (active) in experiment [2]; 5.26 µM (active) in experiment [3]; 13.2 µM (active) in [4]; 16.6 µM (active) in experiment [5]; 5.26 µM (active) in experiment [6]. Moreover, the Potency is 9.35 µM (active) in [7]; 16.6 µM (active) in experiment [8]; 5.9 µM (active) in experiment [9]; 2.96 µM (active) in experiment [11]; 18.7 µM (active) in experiment [12]; 5.9 µM (active) in [13]. Moreover, the results for the Potency in experiment [14], in [15] and in [18] were 3.72 µM (active), 4.69 µM (active) and 1.87 µM (active), respectively.

On to `COc1ccc(C=Cc2cc(OC)c(OC)c(OC)c2)cc1O`, for which the Potency result in experiment [1], in experiment [2], in [3], in experiment [4], in experiment [5] and in experiment [6] was “inactive” in each case. Also, the Potency result in experiment [7], in experiment [8], in experiment [9], in experiment [10], in [11] and in experiment [13] was “inactive” in each case. The Potency entry in experiment [14], in [15], in [17] and in [19] was “inactive” throughout.

As for `CC(=O)c1c(C)c2cnc(Nc3ccc(N4CCNCC4)cn3)nc2n(C2CCCC2)c1=O`, the Potency was 23.5 µM (active) in [1]; 18.7 µM (active) in [2]; 16.6 µM (active) in experiment [3]; 14.8 µM (active) in [4]; 26.4 µM (active) in experiment [6]; 20.9 µM (active) in [7]. Also, the Potency in experiment [20] was 16.6 µM (active); in [8], 23.5 µM (active); in experiment [9] it was 18.7 µM (active); in experiment [10] it was 5.9 µM (active); in [12], 23.5 µM (active); in [13], 23.5 µM (active). The Potency was 11.8 µM (active) in experiment [14]; 26.4 µM (active) in [15]; 0.833 µM (active) in experiment [16]; 7.43 µM (active) in experiment [18]; 14.8 µM (active) in experiment [19].

Consider `CC1COC2(CCN(c3nc(=O)c4cc(C(F)(F)F)cc([N+](=O)[O-])c4s3)CC2)O1` (stereo not drawn), for which the Potency entry in experiment [1], in experiment [2], in [3], in experiment [4], in experiment [5] and in experiment [6] was “inactive” in each case. Moreover, the Potency entry in experiment [7], in [9], in experiment [10], in [11], in [12] and in [13] was “inactive” throughout. The Potency entry in experiment [14] and in [16] was “inactive” in each case.

Consider `Cc1nc(N)ncc1-c1nc(N2CCOCC2)c2sc(C(C)(C)O)cc2n1`, for which the Potency in experiment [1] is 0.235 µM (active); in experiment [2] it was 1.48 µM (active); in experiment [3], 1.32 µM (active); in experiment [4], 0.105 µM (active); in experiment [5], 0.0332 µM (active); in experiment [7], 0.332 µM (active). For the same molecule, the Potency in [10] is 0.0418 µM (active); in [11] it was 3.72 µM (active); in [12] it was 5.26 µM (active); in experiment [13] it was 6.62 µM (active); in experiment [14], 0.418 µM (active); in experiment [16], 8.33 µM (active). Also, the values for the Potency in experiment [18] and in experiment [19] were 1.32 µM (active) and 1.05 µM (active), respectively.

For `Cn1cc(-c2ccncc2)c(-c2ccc(OCc3ccc4ccccc4n3)cc2)n1`, the Potency in experiment [1] was 2.64 µM (active); in experiment [2], 14.8 µM (active); in experiment [3], 3.32 µM (active); in experiment [4] it was 4.69 µM (active); in [5], 6.62 µM (active); in experiment [6], 4.69 µM (active). The Potency was 8.33 µM (active) in [7]; 3.32 µM (active) in experiment [11]; 3.72 µM (active) in experiment [12]; 1.48 µM (active) in experiment [14]; 18.7 µM (active) in [16]; 5.9 µM (active) in [17]. Moreover, the Potency in experiment [19] was 3.32 µM (active).

Regarding `CN1CC[C@@H](c2c(O)cc(O)c3c(=O)cc(-c4ccccc4Cl)oc23)[C@@H](O)C1`, the Potency is 0.0662 µM (active) in [1]; 0.0743 µM (active) in experiment [2]; 0.0264 µM (active) in experiment [3]; 0.0833 µM (active) in [4]; 0.0935 µM (active) in [6]; 0.059 µM (active) in [7]. Further, the Potency in experiment [20] was 0.0187 µM (active); in experiment [8], 0.0235 µM (active); in experiment [9], 0.0833 µM (active); in experiment [10] it was 0.0235 µM (active); in [12] it was 0.0743 µM (active); in [13], 0.132 µM (active). In addition, the Potency is 0.0833 µM (active) in [14]; 0.0935 µM (active) in experiment [15]; 0.132 µM (active) in experiment [16]; 0.132 µM (active) in [17]; 0.0833 µM (active) in experiment [18]; 0.0296 µM (active) in experiment [19].
